Experimental data as given in ChEMBL document CHEMBL1961873, “Compounds: GSK PKIS; Assays: Nanosyn kinase panel” (2012).

Tests used:
[1] = molecular target: 5'-AMP-activated protein kinase catalytic subunit alpha-2 (Homo sapiens) (UniProt P54646); conditions: at 1 µM
[2] = molecular target: T1, NUAK family SNF1-like kinase 1 (Homo sapiens) (UniProt O60285); conditions: at 0.1 µM
T1 sequence (whole entry): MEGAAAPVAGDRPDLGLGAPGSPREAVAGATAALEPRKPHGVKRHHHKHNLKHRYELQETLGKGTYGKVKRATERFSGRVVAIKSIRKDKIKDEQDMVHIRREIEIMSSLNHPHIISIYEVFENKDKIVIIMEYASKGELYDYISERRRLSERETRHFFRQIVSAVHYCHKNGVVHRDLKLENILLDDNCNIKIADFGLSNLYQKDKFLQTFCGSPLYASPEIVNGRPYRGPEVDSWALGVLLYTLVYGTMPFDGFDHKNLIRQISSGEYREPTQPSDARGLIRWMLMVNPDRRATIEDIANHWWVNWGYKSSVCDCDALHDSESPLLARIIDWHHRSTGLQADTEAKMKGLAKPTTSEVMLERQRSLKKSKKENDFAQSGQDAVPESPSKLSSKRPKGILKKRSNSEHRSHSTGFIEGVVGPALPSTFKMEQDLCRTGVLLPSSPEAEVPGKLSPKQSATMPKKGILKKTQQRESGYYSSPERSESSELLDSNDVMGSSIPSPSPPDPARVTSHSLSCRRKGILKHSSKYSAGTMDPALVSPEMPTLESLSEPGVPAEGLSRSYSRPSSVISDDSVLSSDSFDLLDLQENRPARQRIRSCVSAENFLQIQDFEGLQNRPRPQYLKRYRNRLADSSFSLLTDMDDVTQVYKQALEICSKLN

[3] = molecular target: T1, NUAK family SNF1-like kinase 1 (Homo sapiens); conditions: at 1 µM
[4] = molecular target: T2, Serine/threonine-protein kinase BRSK1 (Homo sapiens) (UniProt Q8TDC3); conditions: at 0.1 µM
T2 sequence (whole entry): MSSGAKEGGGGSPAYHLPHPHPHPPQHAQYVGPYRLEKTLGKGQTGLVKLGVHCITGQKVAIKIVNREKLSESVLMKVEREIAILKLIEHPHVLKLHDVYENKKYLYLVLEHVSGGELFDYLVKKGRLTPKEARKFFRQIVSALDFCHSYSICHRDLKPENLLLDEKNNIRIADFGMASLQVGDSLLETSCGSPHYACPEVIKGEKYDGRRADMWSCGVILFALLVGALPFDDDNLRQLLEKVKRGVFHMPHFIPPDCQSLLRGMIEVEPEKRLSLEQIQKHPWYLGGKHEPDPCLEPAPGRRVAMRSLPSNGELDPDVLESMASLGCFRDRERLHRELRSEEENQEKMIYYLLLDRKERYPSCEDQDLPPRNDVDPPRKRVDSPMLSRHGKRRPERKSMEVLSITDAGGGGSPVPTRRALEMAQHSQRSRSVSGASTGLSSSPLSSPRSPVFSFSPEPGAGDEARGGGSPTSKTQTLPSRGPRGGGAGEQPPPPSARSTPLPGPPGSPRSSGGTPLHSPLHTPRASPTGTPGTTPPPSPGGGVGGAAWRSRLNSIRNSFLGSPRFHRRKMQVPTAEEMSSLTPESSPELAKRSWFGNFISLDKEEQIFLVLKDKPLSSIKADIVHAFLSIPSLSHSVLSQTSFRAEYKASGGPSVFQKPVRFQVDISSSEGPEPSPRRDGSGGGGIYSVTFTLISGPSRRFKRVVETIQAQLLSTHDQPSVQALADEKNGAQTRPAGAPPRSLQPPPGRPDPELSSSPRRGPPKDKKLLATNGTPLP

[5] = molecular target: T2, Serine/threonine-protein kinase BRSK1 (Homo sapiens); conditions: at 1 µM
[6] = molecular target: T3, Serine/threonine-protein kinase BRSK2 (Homo sapiens) (UniProt Q8IWQ3); conditions: at 0.1 µM
T3 sequence (whole entry): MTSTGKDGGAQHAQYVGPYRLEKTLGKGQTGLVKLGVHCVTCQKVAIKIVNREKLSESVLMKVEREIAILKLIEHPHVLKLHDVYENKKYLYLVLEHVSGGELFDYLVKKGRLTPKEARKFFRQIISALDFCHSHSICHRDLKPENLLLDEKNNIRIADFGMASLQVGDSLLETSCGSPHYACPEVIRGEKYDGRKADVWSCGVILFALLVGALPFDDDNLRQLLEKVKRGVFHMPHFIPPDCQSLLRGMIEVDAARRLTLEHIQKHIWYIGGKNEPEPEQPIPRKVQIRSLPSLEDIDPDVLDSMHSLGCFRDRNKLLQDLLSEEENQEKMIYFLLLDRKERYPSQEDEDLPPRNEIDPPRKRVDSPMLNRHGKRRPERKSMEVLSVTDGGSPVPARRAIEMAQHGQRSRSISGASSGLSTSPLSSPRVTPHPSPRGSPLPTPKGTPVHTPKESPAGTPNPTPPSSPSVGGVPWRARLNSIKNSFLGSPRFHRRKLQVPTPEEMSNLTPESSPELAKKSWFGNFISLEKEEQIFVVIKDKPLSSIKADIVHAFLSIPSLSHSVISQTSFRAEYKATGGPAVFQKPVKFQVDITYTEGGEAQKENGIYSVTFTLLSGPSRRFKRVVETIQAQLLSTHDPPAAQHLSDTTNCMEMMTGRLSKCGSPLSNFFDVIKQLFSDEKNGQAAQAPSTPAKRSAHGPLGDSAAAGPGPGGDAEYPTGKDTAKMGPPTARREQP

[7] = molecular target: T3, Serine/threonine-protein kinase BRSK2 (Homo sapiens); conditions: at 1 µM
[8] = molecular target: Calcium/calmodulin-dependent protein kinase type 1D (Homo sapiens) (UniProt Q8IU85); conditions: at 0.1 µM
[9] = molecular target: Calcium/calmodulin-dependent protein kinase type 1D (Homo sapiens) (UniProt Q8IU85); conditions: at 1 µM
[10] = molecular target: Calcium/calmodulin-dependent protein kinase type II subunit alpha (Homo sapiens) (UniProt Q9UQM7); conditions: at 0.1 µM
[11] = molecular target: Calcium/calmodulin-dependent protein kinase type II subunit alpha (Homo sapiens) (UniProt Q9UQM7); conditions: at 1 µM
[12] = molecular target: Calcium/calmodulin-dependent protein kinase type II subunit delta (Homo sapiens) (UniProt Q13557); conditions: at 0.1 µM
[13] = molecular target: Calcium/calmodulin-dependent protein kinase type II subunit delta (Homo sapiens) (UniProt Q13557); conditions: at 1 µM
[14] = molecular target: T4, Calcium/calmodulin-dependent protein kinase type IV (Homo sapiens) (UniProt Q16566); conditions: at 0.1 µM
T4 sequence (whole entry): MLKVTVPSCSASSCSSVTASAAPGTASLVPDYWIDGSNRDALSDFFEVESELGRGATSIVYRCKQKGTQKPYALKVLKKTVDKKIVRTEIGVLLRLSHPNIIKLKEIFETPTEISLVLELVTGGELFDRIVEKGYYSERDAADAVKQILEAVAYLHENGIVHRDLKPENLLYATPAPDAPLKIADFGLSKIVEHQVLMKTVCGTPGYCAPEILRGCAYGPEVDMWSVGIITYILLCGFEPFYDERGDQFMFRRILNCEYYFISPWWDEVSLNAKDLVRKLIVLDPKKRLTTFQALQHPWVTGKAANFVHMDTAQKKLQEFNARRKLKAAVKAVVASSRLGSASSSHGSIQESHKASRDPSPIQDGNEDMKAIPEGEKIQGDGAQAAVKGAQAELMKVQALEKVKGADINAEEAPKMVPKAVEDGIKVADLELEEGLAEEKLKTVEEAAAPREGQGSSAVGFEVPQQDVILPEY

[15] = molecular target: T4, Calcium/calmodulin-dependent protein kinase type IV (Homo sapiens); conditions: at 1 µM
[16] = molecular target: T5, Serine/threonine-protein kinase Chk1 (Homo sapiens) (UniProt O14757); conditions: at 0.1 µM
T5 sequence (whole entry): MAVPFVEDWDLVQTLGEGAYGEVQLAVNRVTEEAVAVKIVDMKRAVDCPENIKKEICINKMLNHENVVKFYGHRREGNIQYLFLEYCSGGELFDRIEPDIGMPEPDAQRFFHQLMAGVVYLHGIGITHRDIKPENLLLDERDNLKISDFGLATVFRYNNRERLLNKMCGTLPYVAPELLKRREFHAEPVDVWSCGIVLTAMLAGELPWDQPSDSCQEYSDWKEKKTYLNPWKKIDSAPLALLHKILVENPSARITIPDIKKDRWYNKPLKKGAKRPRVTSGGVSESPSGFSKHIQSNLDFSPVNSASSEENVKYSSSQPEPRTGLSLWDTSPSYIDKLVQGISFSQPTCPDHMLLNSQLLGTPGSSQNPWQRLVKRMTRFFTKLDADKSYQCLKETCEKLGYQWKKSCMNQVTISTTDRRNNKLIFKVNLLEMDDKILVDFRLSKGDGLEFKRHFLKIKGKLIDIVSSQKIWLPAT

[17] = molecular target: T5, Serine/threonine-protein kinase Chk1 (Homo sapiens); conditions: at 1 µM
[18] = molecular target: Serine/threonine-protein kinase Chk2 (Homo sapiens) (UniProt O96017); conditions: at 0.1 µM
[19] = molecular target: Serine/threonine-protein kinase Chk2 (Homo sapiens) (UniProt O96017); conditions: at 1 µM
[20] = molecular target: Death-associated protein kinase 1 (Homo sapiens) (UniProt P53355); conditions: at 0.1 µM;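 further: reported figure is the mean inhibition of DAPK1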
Death-associated protein kinase 1 (Homo sapiens), sequence (P53355 whole entry, looked up): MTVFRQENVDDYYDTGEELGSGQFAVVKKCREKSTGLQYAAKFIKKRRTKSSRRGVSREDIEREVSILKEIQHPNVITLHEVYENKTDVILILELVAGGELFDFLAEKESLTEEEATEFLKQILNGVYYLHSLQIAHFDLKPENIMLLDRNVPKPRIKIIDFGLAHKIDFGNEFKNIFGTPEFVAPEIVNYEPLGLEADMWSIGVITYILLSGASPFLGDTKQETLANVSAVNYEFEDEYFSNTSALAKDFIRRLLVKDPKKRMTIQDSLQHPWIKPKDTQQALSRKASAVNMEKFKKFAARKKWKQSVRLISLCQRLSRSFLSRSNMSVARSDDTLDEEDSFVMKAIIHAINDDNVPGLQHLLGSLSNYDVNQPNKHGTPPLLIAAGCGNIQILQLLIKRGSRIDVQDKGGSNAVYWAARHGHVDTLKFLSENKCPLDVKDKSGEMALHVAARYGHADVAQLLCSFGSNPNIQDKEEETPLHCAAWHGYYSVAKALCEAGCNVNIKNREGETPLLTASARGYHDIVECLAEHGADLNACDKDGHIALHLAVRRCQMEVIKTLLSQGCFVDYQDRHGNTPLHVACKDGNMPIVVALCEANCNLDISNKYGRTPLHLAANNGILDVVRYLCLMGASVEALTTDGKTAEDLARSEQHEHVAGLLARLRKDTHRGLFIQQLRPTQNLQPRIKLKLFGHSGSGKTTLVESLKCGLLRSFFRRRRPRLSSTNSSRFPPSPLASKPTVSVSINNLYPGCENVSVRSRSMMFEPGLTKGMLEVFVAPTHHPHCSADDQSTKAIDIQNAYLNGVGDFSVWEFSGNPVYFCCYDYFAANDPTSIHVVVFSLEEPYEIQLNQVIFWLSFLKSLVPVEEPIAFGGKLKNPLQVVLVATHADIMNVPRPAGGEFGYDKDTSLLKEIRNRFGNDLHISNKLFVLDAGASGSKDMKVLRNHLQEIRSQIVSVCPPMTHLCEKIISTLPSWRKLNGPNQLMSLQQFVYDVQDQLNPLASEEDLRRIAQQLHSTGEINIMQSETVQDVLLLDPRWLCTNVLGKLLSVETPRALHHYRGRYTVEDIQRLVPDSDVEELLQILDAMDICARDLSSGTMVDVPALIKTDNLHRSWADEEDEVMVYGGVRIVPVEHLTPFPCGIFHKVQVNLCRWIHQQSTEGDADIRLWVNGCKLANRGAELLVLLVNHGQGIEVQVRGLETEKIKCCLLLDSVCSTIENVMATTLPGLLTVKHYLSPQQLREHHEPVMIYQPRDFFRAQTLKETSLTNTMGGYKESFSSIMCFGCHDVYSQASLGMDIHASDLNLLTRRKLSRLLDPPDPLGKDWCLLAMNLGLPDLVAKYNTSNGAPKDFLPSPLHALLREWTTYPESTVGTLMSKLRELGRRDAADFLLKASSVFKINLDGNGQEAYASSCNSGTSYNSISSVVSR

Calcium/calmodulin-dependent protein kinase type II subunit alpha (Homo sapiens), sequence (Q9UQM7 whole entry): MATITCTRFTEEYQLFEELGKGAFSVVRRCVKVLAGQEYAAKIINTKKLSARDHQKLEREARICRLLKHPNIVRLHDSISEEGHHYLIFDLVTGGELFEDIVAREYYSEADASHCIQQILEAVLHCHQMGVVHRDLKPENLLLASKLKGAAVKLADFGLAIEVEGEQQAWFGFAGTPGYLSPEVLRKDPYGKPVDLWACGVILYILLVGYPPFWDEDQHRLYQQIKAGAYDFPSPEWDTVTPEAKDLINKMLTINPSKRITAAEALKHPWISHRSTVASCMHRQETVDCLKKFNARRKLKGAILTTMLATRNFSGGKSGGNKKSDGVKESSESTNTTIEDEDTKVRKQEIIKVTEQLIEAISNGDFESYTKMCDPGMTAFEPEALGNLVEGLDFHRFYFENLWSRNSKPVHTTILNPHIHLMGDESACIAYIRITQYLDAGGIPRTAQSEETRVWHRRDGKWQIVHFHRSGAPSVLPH
Calcium/calmodulin-dependent protein kinase type II subunit delta (Homo sapiens), sequence (Q13557 whole entry): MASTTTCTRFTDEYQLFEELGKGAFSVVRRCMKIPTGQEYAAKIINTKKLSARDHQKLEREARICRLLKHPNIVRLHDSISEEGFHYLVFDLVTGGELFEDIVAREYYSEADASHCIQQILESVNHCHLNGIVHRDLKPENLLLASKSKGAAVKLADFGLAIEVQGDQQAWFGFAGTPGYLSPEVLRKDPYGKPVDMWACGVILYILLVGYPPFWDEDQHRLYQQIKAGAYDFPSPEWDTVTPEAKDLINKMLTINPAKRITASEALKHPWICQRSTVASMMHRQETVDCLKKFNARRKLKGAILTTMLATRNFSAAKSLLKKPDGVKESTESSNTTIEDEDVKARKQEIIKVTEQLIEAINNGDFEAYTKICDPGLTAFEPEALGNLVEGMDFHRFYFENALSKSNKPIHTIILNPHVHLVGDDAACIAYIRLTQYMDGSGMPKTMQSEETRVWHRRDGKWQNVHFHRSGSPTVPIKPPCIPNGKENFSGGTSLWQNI
5'-AMP-activated protein kinase catalytic subunit alpha-2 (Homo sapiens), sequence (P54646 whole entry, looked up): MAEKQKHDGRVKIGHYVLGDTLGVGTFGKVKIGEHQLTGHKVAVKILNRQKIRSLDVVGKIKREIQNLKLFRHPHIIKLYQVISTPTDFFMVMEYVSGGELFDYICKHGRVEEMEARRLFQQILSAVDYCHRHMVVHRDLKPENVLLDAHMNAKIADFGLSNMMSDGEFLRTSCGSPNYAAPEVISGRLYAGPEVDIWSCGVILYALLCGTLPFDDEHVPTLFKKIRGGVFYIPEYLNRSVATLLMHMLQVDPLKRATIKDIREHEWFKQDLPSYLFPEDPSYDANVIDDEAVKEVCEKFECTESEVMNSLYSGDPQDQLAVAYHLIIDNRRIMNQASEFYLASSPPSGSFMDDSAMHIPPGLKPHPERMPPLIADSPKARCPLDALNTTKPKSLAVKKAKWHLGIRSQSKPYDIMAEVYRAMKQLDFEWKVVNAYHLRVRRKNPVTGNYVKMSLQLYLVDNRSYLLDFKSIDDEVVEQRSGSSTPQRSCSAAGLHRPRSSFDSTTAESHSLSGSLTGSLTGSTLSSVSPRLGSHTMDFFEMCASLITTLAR
Serine/threonine-protein kinase Chk2 (Homo sapiens), sequence (O96017 whole entry): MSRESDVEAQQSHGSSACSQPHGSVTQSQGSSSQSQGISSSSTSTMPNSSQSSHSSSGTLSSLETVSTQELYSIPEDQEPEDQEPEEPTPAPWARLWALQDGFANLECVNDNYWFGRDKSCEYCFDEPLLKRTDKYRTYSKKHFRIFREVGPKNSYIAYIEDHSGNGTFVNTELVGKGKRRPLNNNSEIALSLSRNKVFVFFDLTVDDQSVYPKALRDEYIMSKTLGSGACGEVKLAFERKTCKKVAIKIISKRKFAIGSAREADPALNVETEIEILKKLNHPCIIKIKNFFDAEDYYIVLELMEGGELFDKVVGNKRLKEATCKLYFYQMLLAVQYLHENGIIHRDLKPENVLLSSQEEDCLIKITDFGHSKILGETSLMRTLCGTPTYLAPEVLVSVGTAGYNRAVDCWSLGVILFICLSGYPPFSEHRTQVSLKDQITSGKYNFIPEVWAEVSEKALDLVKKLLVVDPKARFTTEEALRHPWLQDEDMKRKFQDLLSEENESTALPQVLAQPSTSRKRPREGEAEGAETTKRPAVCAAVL
Calcium/calmodulin-dependent protein kinase type 1D (Homo sapiens), sequence (Q8IU85 whole entry, looked up): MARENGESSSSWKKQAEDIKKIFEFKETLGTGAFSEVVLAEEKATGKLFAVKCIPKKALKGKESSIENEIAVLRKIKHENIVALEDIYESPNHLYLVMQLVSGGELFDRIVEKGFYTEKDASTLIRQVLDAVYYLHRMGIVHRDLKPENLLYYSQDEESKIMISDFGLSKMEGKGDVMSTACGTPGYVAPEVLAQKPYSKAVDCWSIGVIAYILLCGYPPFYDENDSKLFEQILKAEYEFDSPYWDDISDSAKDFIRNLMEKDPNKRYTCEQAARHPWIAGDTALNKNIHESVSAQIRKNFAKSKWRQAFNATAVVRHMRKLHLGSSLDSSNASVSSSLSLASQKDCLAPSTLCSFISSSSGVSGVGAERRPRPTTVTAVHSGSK

NS(=O)(=O)c1cccc(Nc2cc(-c3ccc(F)cc3)n[nH]2)c1
inhibition [1]: 10.9% | inhibition [2]: -3.46% | inhibition [3]: 12.6% | inhibition [4]: 1.36% | inhibition [5]: 5.97% | inhibition [6]: 3.15% | inhibition [7]: 11.2% | inhibition [8]: -0.34% | inhibition [9]: -0.05% | inhibition [10]: 2.68% | inhibition [11]: 3.11% | inhibition [12]: 2.57% | inhibition [13]: 7.84% | inhibition [14]: -1.7% | inhibition [15]: -3.94% | inhibition [16]: -1.71% | inhibition [17]: 17.6% | inhibition [18]: 8.44% | inhibition [19]: 11.9% | inhibition [20]: 10.4%

Cc1cc(O)cc(C)c1/C=C/c1cncc(C(=O)N(C)C)c1
inhibition [1]: 4.38% | inhibition [2]: 1.62% | inhibition [3]: 8.58% | inhibition [4]: 2.98% | inhibition [5]: 8.54% | inhibition [6]: 3.48% | inhibition [7]: 6.07% | inhibition [8]: -0.81% | inhibition [9]: 2.29% | inhibition [10]: 3.26% | inhibition [11]: 3.57% | inhibition [12]: 3.56% | inhibition [13]: 4.04% | inhibition [14]: 2.13% | inhibition [15]: 0.97% | inhibition [16]: 5.84% | inhibition [17]: 2.96% | inhibition [18]: -0.15% | inhibition [19]: 0.11% | inhibition [20]: 3.93%

COC(=O)c1ccc2c(c1)C(=Cc1cc(Br)c(O)c(Br)c1)C(=O)N2
inhibition [1]: 4.79% | inhibition [2]: -1.29% | inhibition [3]: 2.73% | inhibition [4]: 3.81% | inhibition [5]: 2.04% | inhibition [6]: 0.42% | inhibition [7]: 5.14% | inhibition [8]: 0.26% | inhibition [9]: 3.35% | inhibition [10]: 2.97% | inhibition [11]: 5.83% | inhibition [12]: 3.29% | inhibition [13]: 9.61% | inhibition [14]: -0.49% | inhibition [15]: 4.64% | inhibition [16]: 9.68% | inhibition [17]: 14.6% | inhibition [18]: 8.72% | inhibition [19]: 20.6% | inhibition [20]: 9.92%

CC(C)c1ccc(Nc2nccc(-c3cnn4ncccc34)n2)cc1
inhibition [1]: 4.11% | inhibition [2]: 12.6% | inhibition [3]: 48.9% | inhibition [4]: -0.04% | inhibition [5]: 3.13% | inhibition [6]: 1.33% | inhibition [7]: 4.11% | inhibition [8]: -0.71% | inhibition [9]: 2.35% | inhibition [10]: 1.42% | inhibition [11]: 4.19% | inhibition [12]: 2.72% | inhibition [13]: 8.29% | inhibition [14]: 1.15% | inhibition [15]: 2.83% | inhibition [16]: -1.58% | inhibition [17]: -2.41% | inhibition [18]: 1.57% | inhibition [19]: 3.38% | inhibition [20]: -1.79%

COc1cc(Nc2nccc(-c3cnn4ncccc34)n2)cc(OC)c1
inhibition [1]: 17.4% | inhibition [2]: 69.1% | inhibition [3]: 84.8% | inhibition [4]: 1.03% | inhibition [5]: 5.11% | inhibition [6]: 0.3% | inhibition [7]: 6.76% | inhibition [8]: 0.86% | inhibition [9]: 6.41% | inhibition [10]: 3.61% | inhibition [11]: 15.2% | inhibition [12]: 6.12% | inhibition [13]: 36.4% | inhibition [14]: 1.42% | inhibition [15]: -0.26% | inhibition [16]: -0.97% | inhibition [17]: 7.68% | inhibition [18]: 1.81% | inhibition [19]: 14.1% | inhibition [20]: 1.9%

NC(=O)c1sc(-n2cnc3ccccc32)cc1OCc1ccccc1Br
inhibition [1]: 4.98% | inhibition [2]: 7.8% | inhibition [3]: 29.1% | inhibition [4]: 3.67% | inhibition [5]: 8.3% | inhibition [6]: 3.06% | inhibition [7]: 17.1% | inhibition [8]: 0.13% | inhibition [9]: 2.21% | inhibition [10]: 1.7% | inhibition [11]: 3.18% | inhibition [12]: 3.32% | inhibition [13]: 7.99% | inhibition [14]: 0.49% | inhibition [15]: 2.57% | inhibition [16]: 9.58% | inhibition [17]: 13.2% | inhibition [18]: 7.49% | inhibition [19]: 10.5% | inhibition [20]: 12.3%

COc1cccc(-n2nc(C)c3c(N/N=C(\C)c4ccncc4)ncnc32)c1
inhibition [1]: 1.4% | inhibition [2]: 3.11% | inhibition [3]: 2.97% | inhibition [4]: 0.77% | inhibition [5]: -2.02% | inhibition [6]: -0.07% | inhibition [7]: 0.93% | inhibition [8]: -0.6% | inhibition [9]: 2.19% | inhibition [10]: -1.72% | inhibition [11]: -0.32% | inhibition [12]: 0.75% | inhibition [13]: 1.55% | inhibition [14]: -0.54% | inhibition [15]: 0.81% | inhibition [16]: 0.24% | inhibition [17]: 0.57% | inhibition [18]: 0.02% | inhibition [19]: 0.48% | inhibition [20]: 0.32%
